# “And” between values parts separate entries of the source, which are not always exact repeats. Equal values may be shown once. Inconclusive results are not listed. Where a call stands in place of a potency, no number is given. More than one record can exist for a structure, and the calls need not agree. The source made the active and inactive calls. Unless noted, the call rests on the fitted dose curve; in most records, active means well fitted curve in the direction sought with a large enough effect in the repeat runs; inconclusive means weak or mixed curves; inactive means no such curve, though single readings can be large; an effect the other way counts as inactive or inconclusive.
# Experiments:
# [1] = qHTS assay to identify small molecule antagonists of the constitutive androstane receptor (CAR) signaling pathway - cell viability counter screen (AID 1224837); further: nearly all actives have a fitted effect of over 45% in size; further: potency means the concentration at half of the fitted maximal effect
# How it was run: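 Counter screen run in HepG2-CYP2B6-hCAR cells: 4 hr settle, compound titration (15 concentrations) with 50 nM CITCO, 23 hr at 37 C/5% CO2, CellTiter-Fluor fluorescence.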
# [2] = target: Nuclear receptor subfamily 1 group I member 3 (Homo sapiens) (UniProt Q14994); test: qHTS assay to identify small molecule antagonists of the constitutive androstane receptor (CAR) signaling pathway (AID 1224838);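 further: HepG2 cells stably expressing hCAR with CYP2B6 luciferase reporter stimulated by CITCO; nearly all actives have a fitted effect of over 40% in size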; further: potency means the concentration at half of the fitted maximal effect
# How it was run: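 Cell line: HepG2 double-stable for hCAR and CYP2B6-2.2kb reporter. Agonist: CITCO, 50 nM final. Compounds: 15 concentrations, 24 h, 37 C. Detection: ONE-Glo luminescence.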
# [3] = target: Nuclear receptor subfamily 1 group I member 3 (Homo sapiens) (UniProt Q14994); test: qHTS assay to identify small molecule agonists of the constitutive androstane receptor (CAR) signaling pathway (AID 1224839);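 further: HepG2 cells stably carrying human CAR and a CYP2B6 luciferase reporter; nearly all actives have a fitted effect of over 15% in size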
# How it was run: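 Luminescent ONE-Glo read-out after 24 hr, 37 C exposure of double-stable HepG2-CYP2B6-hCAR reporter cells to a 15-point compound series, in the presence of 0.75 uM PK11195 (final).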
# [4] = qHTS assay to identify small molecule antagonists of the estrogen related receptor signaling pathway with the pleiotropic PPARgamma coactivator (PGC) from Tox21 10K library - cell viability counter screen (AID 1224840; active means well fitted cell-killing curve with a large enough effect in the repeat runs, not every such curve was filed as active; further: nearly all actives have a fitted effect of over 40% in size; further: potency means the concentration at half of the fitted maximal effect)
# How it was run: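 Following seeding of 2,000 PGC/ERR cells/well and 6 hours' incubation, test compounds were delivered in DMSO. The plates then sat 17.5 hours at 37 C before a fluorogenic live-cell protease reagent (CellTiter-Fluor) was read after 30 min.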
# [5] = qHTS assay to identify small molecule agonists of the estrogen related receptor signaling pathway with the pleiotropic PPARgamma coactivator (PGC) from Tox21 10K library (AID 1224842); further: nearly all actives have a fitted effect of over 15% in size
# How it was run: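 Luminescence from One-Glo (30 min, room temperature) measured after PGC/ERR cells had 18 h at 37 C with pinned compound (23 nL in DMSO). Cells had been seeded at 2,000 per well and pre-incubated 6 h.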
# [6] = qHTS assay to identify small molecule agonists of the hypoxia (HIF-1) signaling pathway - cell viability counter screen (AID 1224844; calls by dose curve; further: nearly all actives have a fitted effect of over 50% in size; further: potency means the concentration at half of the fitted maximal effect)
# How it was run: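 Cells (HRE-bla ME-180, 2,000 per well) sat 5 hrs at 37C, got compound for 17 hrs, were read for CCF4-AM FRET, and were finally lysed with CellTiter-Glo for a 30 min room-temperature luminescence read.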
# [7] = qHTS assay to identify small molecule agonists of H2AX (AID 1224845; active means well fitted activation curve with a large enough effect in the signal ratio in the repeat runs, not every such curve was filed as active; the % refers to the signal ratio)
# How it was run: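 Phospho-H2AX Ser139 measured by HTRF (ex 320 nm; em 665 and 620 nm) after 24 hr antibody incubation. Compounds, 15 concentrations, 0.76% DMSO, were applied to CHO-K1 cells for 3hr at 37C before lysis.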
# [8] = qHTS assay to identify small molecule agonists of H2AX - cell viability counter screen (AID 1224847; calls by dose curve; further: nearly all actives have a fitted effect of over 30% in size; further: potency means the concentration at half of the fitted maximal effect)
# How it was run: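 Counter-screen for viability: CellTiter-Glo ATP luminescence read after 3 h compound treatment (15-point titration, 0.76% DMSO final) of CHO-K1 cells at 37C, with 30 min room-temperature reagent incubation.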
# [9] = qHTS assay to identify small molecule antagonists of the estrogen related receptor (ERR) signaling pathway from Tox21 library (AID 1224848); further: nearly all actives have a fitted effect of over 50% in size; further: potency means the concentration at half of the fitted maximal effect
# How it was run: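 Antagonist-mode screen of the Tox21 10K library in an NTP-provided ERR reporter cell line; 18 h compound exposure at 37 C, luminescence measured with ONE-Glo.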
# [10] = qHTS assay to identify small molecule agonists of the estrogen related receptor (ERR) signaling pathway from Tox21 library (AID 1224849; calls by dose curve; further: nearly all actives have a fitted effect of over 15% in size); settings: ERR reporter cell line, ONE-Glo luciferase, 18 h
# How it was run: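 Screening used an NTP-provided ERR luciferase cell line. Compounds in DMSO were added 6 h after seeding and left 18 h at 37 C before a 30 min ONE-Glo step and luminescence reading.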
# [11] = qHTS RealTime-Glo MT Cell Viability Assay in HepG2 cells - 24 hour (AID 1224867); further: nearly all actives have a fitted effect of over 50% in size; further: potency means the concentration at half of the fitted maximal effect
# How it was run: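 Viability was tracked continuously by NanoLuc luminescence from prosubstrate reduced by living HepG2 cells, at successive time points over 40 h of compound exposure. Cells with reagent were preincubated 5 h at 37 °C before compound addition.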
# [12] = qHTS RealTime-Glo MT Cell Viability Assay in HEK293 cells - 32 hour (AID 1224868); further: nearly all actives have a fitted effect of over 50% in size; further: potency means the concentration at half of the fitted maximal effect
# How it was run: (§1)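 Viability tracked continuously by luminescence as live cells reduce a prosubstrate for NanoLuc; HEK293 cells preincubated 5 h, compound-treated at 37 C, and read at 0, 8, 16, 24, 32 and 40 h.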
# [13] = A CellTox Green Cytotoxicity Assay to monitor cytotoxicity in HEK293 cells - 0 hour (AID 1224869); further: nearly all actives have a fitted effect of over 50% in size
# How it was run: (§2)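 Fluorescence intensity, read at 0, 8, 16, 24, 32 and 40 h of compound treatment, reflected dye binding to DNA of dead HEK293 cells; compounds (23 nL, DMSO) were added 5 h after plating cells with reagent.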
# [14] = qHTS RealTime-Glo MT Cell Viability Assay in HepG2 cells - 40 hour (AID 1224870); further: nearly all actives have a fitted effect of over 50% in size; further: potency means the concentration at half of the fitted maximal effect
# How it was run: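 Real-time viability: cells seeded at 600 per well together with NanoLuc and cell-permeant prosubstrate, compounds added after 5 h incubation. Luminescence tracked at 0, 8, 16, 24, 32 and 40 h of exposure.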
# [15] = A CellTox Green Cytotoxicity Assay to monitor cytotoxicity in HEK293 cells - 40 hour (AID 1224871); further: nearly all actives have a fitted effect of over 45% in size; further: potency means the concentration at half of the fitted maximal effect
# How it was run: as §2
# [16] = qHTS RealTime-Glo MT Cell Viability Assay in HEK293 cells - 16 hour (AID 1224872); further: nearly all actives have a fitted effect of over 50% in size; further: potency means the concentration at half of the fitted maximal effect
# How it was run: as §1
# [17] = qHTS assay to identify small molecule agonists of the constitutive androstane receptor (CAR) signaling pathway - cell viability counter screen (AID 1224836); further: nearly all actives have a fitted effect of over 45% in size
# How it was run: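 Cell viability multiplexed with the CAR agonist screen: CellTiter-Fluor fluorescence after 23 hr at 37 C. HepG2-CYP2B6-hCAR cells got compounds at 15 concentrations with PK11195 at 0.75 uM final.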
# [18] = qHTS assay to identify small molecule antagonists of the estrogen related receptor signaling pathway with the pleiotropic PPARgamma coactivator (PGC) from Tox21 10K library (AID 1224841; call rule not given here)
# How it was run: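 qHTS antagonist format: PGC/ERR cells, 2k/well, compound in DMSO by pin transfer after 6 h attachment, 18 h treatment at 37 C, One-Glo luminescence read at 30 min.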
# [19] = target: Thyrotropin receptor (Homo sapiens) (UniProt P16473); test: qHTS assay to identify small molecule agonists of the thyroid stimulating hormone receptor (TSHR) signaling pathway (AID 1224843; calls by dose curve; further: nearly all actives have a fitted effect of over 45% in size)
# How it was run: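 Screening of the Tox21 10K collection used HEK293 cells engineered with TSHR at 800 cells per well. After a 30-min room-temperature compound exposure, HTRF cAMP reagents were added and fluorescence recorded 1 h later.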
# [20] = qHTS assay to identify small molecule agonists of the hypoxia (HIF-1) signaling pathway (AID 1224846; active means well fitted activation curve with a large enough effect in the signal ratio in the repeat runs, not every such curve was filed as active; the % refers to the signal ratio)
# How it was run: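 A low-serum medium (0.5% dialyzed FBS) holding 2,000 HRE-bla ME-180 cells per well is preincubated for 5 hrs, dosed with compounds by pintool, and kept a further 17 hrs at 37C, 5% CO2 before CCF4-AM FRET detection of beta-lactamase.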
# Chain of Nuclear receptor subfamily 1 group I member 3 (Homo sapiens) (Q14994 whole entry, looked up): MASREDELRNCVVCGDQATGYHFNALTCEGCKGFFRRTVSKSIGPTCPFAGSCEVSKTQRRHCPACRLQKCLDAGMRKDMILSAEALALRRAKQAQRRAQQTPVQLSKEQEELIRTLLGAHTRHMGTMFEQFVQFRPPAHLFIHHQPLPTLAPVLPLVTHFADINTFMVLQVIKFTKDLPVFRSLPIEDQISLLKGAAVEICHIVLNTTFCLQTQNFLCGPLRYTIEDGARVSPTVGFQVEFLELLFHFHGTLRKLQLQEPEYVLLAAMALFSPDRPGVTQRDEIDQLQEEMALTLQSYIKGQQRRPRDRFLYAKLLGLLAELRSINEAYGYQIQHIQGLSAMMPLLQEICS
# Chain of Thyrotropin receptor (Homo sapiens) (P16473 whole entry, looked up): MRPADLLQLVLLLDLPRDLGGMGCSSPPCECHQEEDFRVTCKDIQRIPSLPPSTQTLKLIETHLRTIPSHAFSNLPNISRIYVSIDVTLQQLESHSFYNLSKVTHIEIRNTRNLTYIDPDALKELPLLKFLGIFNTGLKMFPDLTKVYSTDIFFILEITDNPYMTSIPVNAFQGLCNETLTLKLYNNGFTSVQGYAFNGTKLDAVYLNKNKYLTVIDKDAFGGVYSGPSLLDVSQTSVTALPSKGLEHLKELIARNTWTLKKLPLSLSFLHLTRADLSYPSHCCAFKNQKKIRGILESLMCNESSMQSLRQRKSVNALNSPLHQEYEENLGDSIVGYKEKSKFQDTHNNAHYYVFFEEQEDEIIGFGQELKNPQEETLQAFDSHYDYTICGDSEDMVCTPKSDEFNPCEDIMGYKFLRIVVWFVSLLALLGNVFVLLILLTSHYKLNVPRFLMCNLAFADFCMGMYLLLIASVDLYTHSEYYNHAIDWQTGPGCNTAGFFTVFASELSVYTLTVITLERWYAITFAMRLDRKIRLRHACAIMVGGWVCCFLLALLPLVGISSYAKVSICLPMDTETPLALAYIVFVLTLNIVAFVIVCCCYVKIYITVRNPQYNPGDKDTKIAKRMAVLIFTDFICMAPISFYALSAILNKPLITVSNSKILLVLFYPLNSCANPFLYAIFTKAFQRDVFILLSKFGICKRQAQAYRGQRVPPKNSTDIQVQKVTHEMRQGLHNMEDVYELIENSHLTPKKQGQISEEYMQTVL
smiles,measurement,setting,value
CCCCCCCCCCCCCC[N+](C)(C)C,Potency,[1],13.2 µM (active) and 27.3 µM (active)
same,Potency,[2],59.1 µM (active) and inactive
same,Potency,[3],inactive
same,Potency,[4],23.5 µM (active) and 54.4 µM (active) and inactive
same,Potency,[5],inactive
same,Potency,[6],42.2 µM (active)
same,Potency,[7],inactive
same,Potency,[8],38.8 µM (active) and 50.4 µM (active)
same,Potency,[9],2.64 µM (active) and 4.32 µM (active) and 8.41 µM (active)
same,"activity change, positive = activation",[10]; at 42.5 µM (top of the series),-50% (inactive)
same,"activity change, positive = activation",[10]; at 92.4 µM (top of the series),-78.5% (inactive) and -74.4% (inactive)
same,Potency,[11],11.9 µM (active) and 21.8 µM (active) and 23.9 µM (active)
same,Potency,[12],9.44 µM (active) and 12.3 µM (active) and 2.13 µM (active)
same,Potency,[13],inactive
same,Potency,[14],7.5 µM (active) and 17.4 µM (active) and 23.9 µM (active)
same,Potency,[15],29.9 µM (active) and 48.9 µM (active) and 26.8 µM (active)
same,Potency,[16],21.1 µM (active) and 6.91 µM (active)
CCCCC(CC)CN1CN(CC(CC)CCCC)CC(C)(N)C1 (centres undefined),Potency,[17],inactive
same,Potency,[4],inactive
same,Potency,[18],inactive
same,Potency,[5],inactive
same,"activity change, positive = activation",[10]; at 42.5 µM (top of the series),-16.4% (inactive)
same,Potency,[12],8.49 µM (active)
same,Potency,[13],inactive
same,Potency,[15],10.7 µM (active)
same,Potency,[16],9.52 µM (active)
CC[N+](CC)(CC)CCOc1ccc(/C=C/c2ccccc2)cc1,Potency,[1],inactive
same,Potency,[2],inactive
same,Potency,[3],inactive
same,Potency,[4],inactive
same,Potency,[19],inactive
same,Potency,[7],inactive
same,Potency,[20],inactive
same,Potency,[9],7.5 µM (active)
same,"activity change, positive = activation",[10]; at 42.5 µM (top of the series),-43% (inactive)
same,Potency,[13],inactive
same,Potency,[14],23.9 µM (active)
same,Potency,[15],6.01 µM (active)
same,Potency,[16],inactive
S=c1nccc[nH]1,Potency,[17],inactive
same,Potency,[3],inactive
same,Potency,[4],inactive
same,Potency,[18],inactive
same,Potency,[6],inactive
same,Potency,[7],inactive
same,Potency,[20],inactive
same,Potency,[8],inactive
same,Potency,[9],inactive
same,"activity change, positive = activation",[10]; at 92.4 µM (top of the series),-6.52% (inactive)
same,Potency,[11],inactive
same,Potency,[12],inactive
same,Potency,[14],inactive
same,Potency,[15],inactive
same,Potency,[16],inactive

# — PubChem BioAssay (Tox21)
